# Screens as filed in PubChem BioAssay.
# Only some compounds are listed: those with a hit (about 3.1% of all), similar ones and a draw of the others.
# Peg3 imprint – induces erasure of genomic imprints in mouse ES cells. mouse ES Peg3-LacZ reporter, beta-gal luminescence, 40 h. Potency, µM (highest dose often 60.7 µM), hits mostly activators. 110,000 compounds, 0.02% hits
#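 Imprint erasure is scored as LacZ activity from the silenced maternal Peg3 allele in feeder-free female ES cells cultured 40 h with LIF. Luminescence is normalized to in-plate negative controls and fitted to the Hill equation.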
# p53ts 32C tox – kills p53ts cells at the permissive temperature. Potency, µM (highest dose often 46.1 µM), usual class: cytotoxic. 130,000 compounds, 0.93% hits. H1299-p53A138V at 32C, ATP luminescence viability, 24 h; note: nearly all actives have a fitted effect of over 55% in size
#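 Cells: H1299 p53ts (A138V), 600/well, pre-incubated 16–30 h at 37C. Cpd up to 46 uM, 24 h, 32C. Readout: ATPlite luminescence, 20 min RT. Normalization: DMSO vs tamoxifen 100 uM. AC50 by Hill equation.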
# p53ts 39C tox – p53ts cell cytotoxicity, nonpermissive temperature; H1299-p53A138V viability at 39C, ATP luminescence, 24 h; Potency, µM (top dose mostly 46.1 µM), hits mostly cytotoxic; 130,000 compounds, 1.5% hits; AID 902; note: nearly all actives have a fitted effect of over 55% in size
# TSHR agonist – TSH receptor (human) agonism; 73,000 compounds, 0.48% hits; AID 926; P16473; Potency, µM (series often up to 57.1 µM), usual class: activators; HEK293-CNG-TSHR cells (CNG channel as cAMP sensor), membrane potential dye, cAMP; active = well fitted activation curve with a large enough effect in the main read-out, with a control signal flat, not every such curve was filed as active; inconclusive = small, poorly fitted or top-dose-only effect, or a change in a side signal; inactive = no such curve, though single readings can be large or run the other way; reference of the percent scale not stated here;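 note: the control signal comes from parental cells without the receptor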
# Target sequence (P16473 whole entry, looked up): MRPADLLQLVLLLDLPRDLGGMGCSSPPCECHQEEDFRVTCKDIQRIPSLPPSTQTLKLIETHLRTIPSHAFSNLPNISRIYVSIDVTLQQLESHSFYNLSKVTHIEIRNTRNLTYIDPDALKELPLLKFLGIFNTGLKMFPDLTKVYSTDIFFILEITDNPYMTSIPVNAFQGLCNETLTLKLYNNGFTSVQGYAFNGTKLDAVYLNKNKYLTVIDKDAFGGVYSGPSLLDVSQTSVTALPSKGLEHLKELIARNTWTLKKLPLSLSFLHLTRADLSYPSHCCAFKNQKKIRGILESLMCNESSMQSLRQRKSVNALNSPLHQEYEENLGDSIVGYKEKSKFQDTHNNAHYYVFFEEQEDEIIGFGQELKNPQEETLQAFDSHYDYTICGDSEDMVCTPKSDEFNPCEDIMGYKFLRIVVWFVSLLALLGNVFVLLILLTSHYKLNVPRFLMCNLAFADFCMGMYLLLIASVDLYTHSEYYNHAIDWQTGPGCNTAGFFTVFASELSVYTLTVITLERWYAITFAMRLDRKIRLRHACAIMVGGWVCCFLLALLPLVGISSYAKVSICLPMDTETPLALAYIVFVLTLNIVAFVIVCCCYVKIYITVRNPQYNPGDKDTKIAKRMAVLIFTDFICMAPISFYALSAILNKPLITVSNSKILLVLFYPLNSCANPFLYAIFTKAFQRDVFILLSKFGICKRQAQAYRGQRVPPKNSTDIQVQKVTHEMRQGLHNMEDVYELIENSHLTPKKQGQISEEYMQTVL
#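 HEK 293 cells stably expressing TSHR and a cAMP-gated CNG channel; parental CNG-only cells as counterscreen. Cells preloaded 60 min with membrane potential dye plus 100 uM RO 20-1724, then compound 30 min; fluorescence read at 590 nm.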
# IkB signaling – suppresses IkB signaling in ABC-DLBCL reporter cells; ABC-DLBCL IkBa-CBG/CBR dual luciferase ratio, 4 h; response scale: scaled: untreated 0%, proteasome inhibitor 100%; Potency, µM (doses to about 57.1 µM); 110,000 compounds, 0.04% hits; active = well fitted curve in the direction sought with a large enough effect in the signal ratio, not every such curve was filed as active; inconclusive = small, poorly fitted or top-dose-only effect, or a change in a side signal; the % refers to the signal ratio;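 note: the direction sought is a rising ratio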
#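 Curves were fitted separately to fusion (green), unfused (red) and ratio luminescence, then classed by r2, magnitude and activity. Cells: OCI-Ly3, 4 h compound plus doxycycline at 37C; 10 uM MG-132 defined full response.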
# HEK293 cAMP cs – raises cAMP in parental HEK293 cells, TSHR agonist counter-screen; parental HEK293 CNG cAMP sensor, membrane potential fluorescence; Potency, µM (highest dose often 57.1 µM), hits mostly activators; 73,000 compounds, 2.5% hits; AID 938; note: nearly all actives have a fitted effect of over 55% in size
#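 Parental HEK 293 cells stably expressing a modified CNG channel (no TSHR) report cAMP rise as membrane depolarization. Membrane potential dye with 100 uM RO 20-1724 was loaded for 60 min at room temperature, then compound added for 30 min; fluorescence read at 590 nm.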
# A number is an active result; – = inactive; ? = inconclusive; · = not tested or not shown; ! = a repeat was not active; [ ] = another dose, or the depositor's remark. Unless noted, calls come from the whole dose curve; as a rule, active = well fitted curve in the direction sought with a large enough effect; inconclusive = small, poorly fitted or top-dose-only effect, or another doubt; inactive = no such curve, though single readings can be large; an effect the other way counts as inactive or inconclusive.
SMILES,Peg3 imprint,p53ts 32C tox,p53ts 39C tox,TSHR agonist,IkB signaling,HEK293 cAMP cs
CCCn1c(Nc2nc3ccccc3n2C)nc2ccccc21,–,?,10µM,–,?,–
CC1=C(c2ccc(C(C)C)cc2)S(=O)(=O)N=C1N1CCC(C(=O)Nc2ccc(C)cc2)CC1,–[10.9 µM],?,13µM,·,–,·
COC(=O)C1=C(C)NC(C)=C(C(=O)OC)C1c1cc2cc(C)ccc2[nH]c1=O,–,–,–,–,–,–
COc1ccc(CNc2ncncc2-c2ccoc2)c(OC)c1,–,–,–,?,–[11.4 µM],10µM
CCOc1ccccc1N1CC(c2nc3ccccc3n2CCCOc2ccccc2OC)CC1=O (stereo not drawn),–[10.9 µM],–,–,·,–,·
Cc1c(C(=O)Nc2ccc3c(c2)OCO3)sc2nc(-c3ccccc3)cn12,–,–,–,?,–,?
COC(=O)[C@@H]1C[C@H]2CC[C@H](O)C[C@H]2N1Cc1ccc(N2CCOCC2)cc1,–,–,–,·,·,·
COc1cccc(-n2ccnc2SCC(=O)Nc2ccccc2)c1,–,–,–,–[11.4 µM],–,–
COc1ccc(OCc2nnc(-c3ccccc3)o2)cc1,–[10.9 µM],–,–,·,–,·
CC(C)(C)C(=O)Nc1ccc(-c2cn3ccsc3n2)cc1,–,0.631µM,0.794µM,?,–,?
COCCn1c(C(=O)N2CCCC2)cc2c1C[C@H]1CN(C(=O)c3ccccc3)[C@@](Cc3ccc(F)cc3)(C(=O)OC)[C@@H]21,–,–,–,?,·,13µM
CN(Cc1ccccc1)C(=O)c1ccc(CSc2nc3cccnc3n2Cc2ccccc2F)cc1,·,–,·,·,·,·
CSc1cc2c(cc1C(F)(F)F)N(C(=O)Nc1cccnc1)CC2,–,–,–,–,–,–
CCc1ccccc1N1CC(c2nc3ccccc3n2CCOc2ccc(Cl)c(C)c2)CC1=O (stereo not drawn),–[10.9 µM],?,32µM,·,?,·
Cc1cc(NS(=O)(=O)c2ccc3nc(-c4ccccc4)[nH]c3c2)ccc1Br,–[10.9 µM],–,?,·,?,·
COc1ccccc1-c1cc(C(F)(F)F)nc(N2CCOCC2)n1,–,–,–,?,–,20µM
N#CCSc1nc2c(c(C3CC=CCC3)c1C#N)CCC2 (stereo not drawn),·,–,–,?,?,10µM
Cc1ccc(C)c(NC(=O)c2cnc(N3CCCC3)nc2C)c1,–[10.9 µM],–,–,·,–,·
CC(C)CC(=O)Nc1ccc(-c2cn3ccsc3n2)cc1,–,1µM,1µM,–,?,–
COC(=O)C1=C(c2ccccc2)c2ccccc2S(=O)(=O)N1CC(=O)Nc1ccc(OC)cc1OC,–[10.9 µM],–,–,·,–,·
Cc1cccc(CSc2nc3cccnc3n2Cc2ccc(C(=O)NCc3ccco3)cc2)c1,·,–,·,·,·,·
Cn1nnc(NC(=O)c2ccc(C(C)(C)C)cc2)n1,–,10µM,7.94µM,–,–,–
COc1ccc(-c2cc([C@H](O)[C@@H]3CCCCN3)c3ccccc3n2)cc1,·,–[9.22 µM],–[9.22 µM],–[11.4 µM],–[11.4 µM],–[11.4 µM]
N#Cc1nc(COc2ccc(F)cc2)oc1N1CCN(Cc2ccccc2)CC1,–,–,–,?,–,6.3µM
COc1cccc(-c2cncnc2NCc2ccccc2OC)c1,?,–,–,?,–[11.4 µM],25µM
SMILES,Peg3 imprint,p53ts 32C tox,p53ts 39C tox,TSHR agonist,IkB signaling,HEK293 cAMP cs
N#Cc1c(SCC(N)=O)nc2c(c1-c1ccc(O)cc1)CCCC2,–,–,–,–,–,–
CC(N)=NCCCC[C@H](N)C(=O)O,–,–,–,–,?,–
COc1cc(C2c3c(-c4ccccc4O)n[nH]c3C(=O)N2CCO)ccc1OCC(C)C (stereo not drawn),–[10.9 µM],–,–,·,?,·
COc1ccccc1CNc1ncnc2c1nnn2C,?,–,–,·,?,·
O=C(COc1ccc([N+](=O)[O-])cc1)NCC1(N2CCOCC2)CCCCC1,–[10.9 µM],–,–,·,?,·
CCCOCc1cc(CN2CCN(c3cccc(Cl)c3)CC2)c(O)c2ncccc12,–[10.9 µM],–,15.8µM,·,–,·
Cc1cccc(C(=O)Nc2sc3c(c2C(=O)Nc2ccccc2)CCC3)c1,–[10.9 µM],–,–,·,?,·
COc1cc(Cl)c(C)cc1Nc1c2c(nc3ccccc13)CCC2,–[10.9 µM],?,2µM,·,?,·
CCOC(=O)c1c(C)[nH]c(C)c1S(=O)(=O)N1CCCC(C(=O)N2CCN(c3ccccc3F)CC2)C1 (stereo not drawn),–[10.9 µM],–,–,·,–,·
CCSc1ncc(Cl)c(C(=O)N(Cc2ccccc2)Cc2ccco2)n1,–[10.9 µM],–,–,·,?,·
COc1ccc(Nc2c3c(nc4ccc(NC(=O)c5cc(Cl)ccc5OC)cc24)CCCC3)cc1OC,–[10.9 µM],5.6µM,5µM,·,?,·
N[C@H](CCCC(=O)O)C(=O)O,·,–,–,·,–,–
CSc1cccc(NC(=O)Cn2nnc(C(=O)NCCc3ccccc3)c2N)c1,–[10.9 µM],–,–,·,?,·
Cc1ccc(CNC(=O)c2ccc(Cn3c(SCc4ccc(F)cc4)nc4cccnc43)cc2)o1,–[10.9 µM],?,20µM,·,?,·
O=C(/C=C/N1CCOCC1)c1coc2ccccc12,·,15.8µM,?,–,·,–
COc1cccc(CCNC(=O)c2cnc3sc(N4CCCCCC4)nn3c2=O)c1,–[10.9 µM],–,–,·,?,·
COc1ccc(NC(C)=O)cc1NC(=O)CSc1nnc(-c2ccccc2)n1N,–,–,–,–,–,–
C=C1C(=O)O[C@@H]2[C@@H]1CC/C(C)=C\CC[C@@]1(C)O[C@H]21,–,6.3µM!,6.3µM!,–,?,–
Cc1ccc(-n2ncc3c(=O)n(CC(=O)OCc4ccccc4)cnc32)cc1,–,–,–,?,–,25.1µM
O=C1CC(c2cccc(Cl)c2Cl)c2cc3c(cc2N1)OCCO3 (stereo not drawn),–[10.9 µM],–,–,·,?,·
O=C(N/N=C1\CCc2ccccc21)c1ccccc1O,·,·,4.5µM,·,·,·
O=C1C=C(NCCO)C(=O)c2cnccc21,–,3.2µM,4µM,–,·,–
Cc1cc(C#N)c(C)n1-c1cc(C(F)(F)F)ccc1N1CCOCC1,–,–,–,?,–,12.6µM
CC(C)COc1cccc(C(=O)Nc2ccc(-c3nc4ncccc4o3)cc2)c1,–[10.9 µM],–,–,·,–,·
COC(=O)[C@@]1(Cc2ccc(F)cc2)[C@H]2c3cc(C(=O)N(C)C)n(C)c3C[C@H]2CN1C(=O)c1ccccc1,–,–,–,?,·,?
SMILES,Peg3 imprint,p53ts 32C tox,p53ts 39C tox,TSHR agonist,IkB signaling,HEK293 cAMP cs
CC(C)(C)C(=O)Nc1ccc(Cl)c(-c2nc3ccccc3[nH]2)c1,–[10.9 µM],–,–,·,?,·
COc1ccc(-n2c(COc3cccc4ccccc34)nnc2SCC#N)cc1,·,–,–,·,·,·
COc1ccccc1C(=O)Nc1ccccn1,–,10µM,10µM,–,–,–
Cc1ccc(Cl)cc1N1CCN(CCCNC(=O)c2nnc(Cc3cccc(Cl)c3)o2)CC1,–[10.9 µM],–,13µM,·,?,·
Cc1cc(Cl)ccc1NC(=O)c1cc2ccccn2n1,–[10.9 µM],10µM,5µM,·,–,·
Cc1cccc(OCc2nnc(SCC(=O)c3ccccc3)o2)c1,–,–,–,?,–,4µM
COc1ccc(-c2nnc(SCC(=O)N3CCc4ccccc4C3)o2)cc1,–,–,–,?,?,25.1µM
